Only some compounds are listed: those with a hit (about 4.8% of all), similar ones and a draw of the others.
DAX1 inh-1 – DAX1 (NR0B1) inhibitors, primary screen, cell-based, HEK293, Gal4-DAX1, luciferase luminescence. Nuclear receptor subfamily 0 group B member 1 (Homo sapiens), P51843. HEK293 Gal4-DAX1 luciferase reporter. inhibition, % at 6.75 µM. 340,000 tested, 0.99% active. AID 504766, 2011;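 active means inhibition above the mean over all tested compounds plus 3 SD, cut at about 4.2% in these data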;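 further: 0% = DAX1-transfected cells with DMSO and 100% = empty-vector control cells with DMSO; inhibition shows as a rise in luminescence from relieved DAX1 repression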
Target sequence (P51843 207-470 limits assumed): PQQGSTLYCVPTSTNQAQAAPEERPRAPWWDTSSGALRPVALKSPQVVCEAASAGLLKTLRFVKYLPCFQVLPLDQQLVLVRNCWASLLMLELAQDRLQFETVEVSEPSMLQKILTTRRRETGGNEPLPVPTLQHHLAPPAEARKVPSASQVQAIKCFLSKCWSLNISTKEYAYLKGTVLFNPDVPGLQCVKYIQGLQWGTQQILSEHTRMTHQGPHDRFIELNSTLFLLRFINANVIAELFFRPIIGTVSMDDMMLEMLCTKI
hgDAF-12 ag – H. glycines DAF-12 receptor agonists, primary screen, cell-based, luminescence, HEK293, GAL4 fusion, UAS-luciferase; HEK293 GAL4-hgDAF12 UAS-luciferase reporter, agonist luminescence; normalized to butyrate control; 370,000 tested, 1.8% active; AID 687014, 2013; activation, % at 6.8 µM; Nuclear hormone receptor DAF-12 (Heterodera glycines), GAL4 fusion;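 active means activation above a cutoff set at the mean of all screened compounds plus 3 SD, cut at about 10% in these data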;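 further: 0% = DMSO wells and 100% = sodium butyrate wells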
DAX1 inh-2 – DAX1 (NR0B1) inhibitors on StAR promoter, primary screen, cell-based, luminescence, SF-1 (NR5A1), full-length DAX-1; HEK293T StAR-luciferase reporter, SF-1/DAX-1 repression relief; inhibition, % at 6.8 µM; 370,000 tested, 1.1% active; AID 652010, 2013;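 active means inhibition above the mean over all tested compounds plus 3 SD, cut at about 3.6% in these data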;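 further: 0% = DAX-1 cells with DMSO and 100% = cells lacking DAX-1 with DMSO; higher inhibition means more luminescence from relief of DAX-1 repression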
ssDAF12 agonist – S. stercoralis DAF-12 nuclear receptor activators, primary screen, cell-based, luminescence, HEK293, GRIP1 co-expression, lit1-tk-luc; activation, % at 6.8 µM; AID 652126, 2013; Nuclear hormone receptor DAF-12 (Strongyloides stercoralis); HEK293 ssDAF-12/GRIP1 lit1-tk-luc reporter; % of 3 µM dafachronic acid response; 370,000 tested, 1% active;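 active means activation above the mean over all tested compounds plus 3 SD, cut at about 0.9% in these data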;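 further: 0% = DMSO-only wells and 100% = 3 µM delta7-dafachronic acid wells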
SMARCA2 activ – SMARCA2 (BRM) function activators, primary screen, cell-based, luminescence, high throughput | MG213 cells, MMTV-luciferase reporter, dexamethasone, overnight | activation, % at 9.1 µM | 370,000 tested, 1% active; in the data active means activation above about 7.8%;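 further: 0% = vehicle wells and 100% = reference activator wells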
hcDAF12 agonist – H. contortus DAF-12 nuclear receptor activators, primary screen, cell-based, luminescence, HEK293, lit1-tk-luc reporter. activation, % at 6.8 µM. 370,000 tested, 1.4% active. HEK293 hcDAF-12 lit1-tk-luc reporter; 0% DMSO, 100% Δ7-dafachronic acid;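 active means activation above the mean of all tested compounds plus 3 SD, cut at about 5.5% in these data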;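 further: 100% = response to 3 µM Δ7-dafachronic acid high control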
* = called active by the depositor; . = no result given.

SMILES	DAX1 inh-1	hgDAF-12 ag	DAX1 inh-2	ssDAF12 agonist	SMARCA2 activ	hcDAF12 agonist
Cc1ccc(S(=O)(=O)N2CCC(C(=O)Nc3nnc(-c4ccc(F)cc4)s3)CC2)cc1	1	0	0	-1	3	6.5*
O=C(N/C(=C/C=C/c1ccccc1)C(=O)N1CCOCC1)c1ccccc1Cl	1	1	0	1	2	6.0*
O=C(CSc1nc2scc(-c3ccccc3)c2c(=O)[nH]1)N1CCCCC1	5.6*	-2	1	-1	-2	0
COc1ccc(C)cc1NC(=O)CSc1nnc(-c2n[nH]c3c2CCC3)n1N	.	-1	0	-1	-8	-2
CC(NC(=O)COC(=O)C1(C)CC1(Cl)Cl)c1ccccc1 (stereo not drawn)	2	0	3.6*	-1	-2	-1
Oc1ccc(-c2cn3ccccc3n2)cc1O	1	8	2	0	2	6.1*
COc1ccc(-c2csc(Nc3ccccc3)[n+]2Cc2ccccc2)cc1	1	6	0	0.9*	0	0
CCc1ccc(NC(=O)C(=O)N/N=C(\C)CC(=O)Nc2ccc(OC)cc2)cc1	1	0	0	-1	-2	5
CC1(C(=O)O)CCCN(C(=O)c2ccc(F)cc2Cl)C1 (stereo not drawn)	.	0	0	-1	2	-1
Cc1ccc(-c2c(C(=O)c3ccccc3)[nH]c(N)c2C(=O)NCCc2c[nH]c3ccccc23)cc1	.	6	2	0	-1	2
CCCOC(=O)Nc1cc(OC)ccc1[N+](=O)[O-]	4.7*	5	0	0	1	2
Cc1ccc(-c2csc(-c3ccncc3)n2)cc1	1	11*	0	-1	-1	4
CN(C)c1nc(=NCc2cccs2)ss1	-1	-5	-2	-1	13*	-2
CCCCNC(=O)COC(=O)C1CCN(S(=O)(=O)c2ccc3c(c2)OCCO3)CC1	0	1	2	-1	1	-1
COC(=O)[C@H](Cc1ccccc1)N(C)S(=O)(=O)c1cccc(S(=O)(=O)N(C)[C@@H](Cc2ccccc2)C(=O)OC)c1	-1	-4	0	-1	-1	-2
COc1ccc(NC(=O)Nc2ccc(F)c(F)c2)c(OC)c1	1	0	0	-2	5	-2
CC(=O)c1ccc(N2CCN(S(=O)(=O)c3ccc4c5c3CC(=O)N5CC(C)S4)CC2)cc1 (stereo not drawn)	0	.	.	.	.	.
CC(C)c1ccc(C2OCC(C)([N+](=O)[O-])CO2)cc1 (stereo not drawn)	0	-1	3.9*	-1	2	1
O=C(Nc1ncc(Cc2cccc(Cl)c2)s1)c1cccs1	1	7	1	-1	2	2
COc1ccc(/C=C/C(=O)N(C)Cc2cccs2)cc1S(=O)(=O)N1CCOCC1	0	-3	0	-2	-3	-2
CC(C)(C)C(=O)Nc1ccc(N=Nc2ccccc2)cc1	-3	-13	-3	-3	-7	-5
C(=N\Nc1nc2ccccc2[nH]1)/c1ccccc1	1	-2	1	-2	-7	-4
COc1ccc(NC(=O)CN2CCN(c3ccccc3)CC2)cc1	0	12*	-1	-1	1	0
COC(=O)[C@H](CC(C)C)NC(=O)Cn1cnc2c(SC)nc(N)nc21	0	-1	0	-1	-1	1
O=C1OCC2=C1C(c1ccccc1)CC(=O)N2c1ccc(F)cc1 (stereo not drawn)	0	12*	1	-1	-5	-1
CC(C)n1cnnc1SCC(=O)Nc1ccc(Br)cc1F	-1	-2	1	-1	0	-1
CCOCCCNC(=O)c1ccc2c(c1)N=C(CC)c1cc(Br)ccc1S2	-2	-7	4.2*	0	0	-1
Cc1occc1C(=O)Nc1ccc(S(N)(=O)=O)cc1	5.6*	-1	1	-2	-1	-1

Bioassay records: PubChem, The Scripps Research Institute Molecular Screening Center
